This is a sample that favours compounds with a hit; in the whole collection about 2.8% have one here.
PI5P4K alpha inh: inhibitors of human PI5P4K alpha; PI5P4Kalpha enzyme, ADP-Glo luminescence, 60 min; active compounds read low; max response, %; actives 1.2% (n = 330,000); AID 652105; active = max response of -50% or lower; inconclusive = between -30% and -50%; inactive = -30% or higher; also: value at the top dose of about 77 µM
Target sequence (P48426 whole entry, looked up): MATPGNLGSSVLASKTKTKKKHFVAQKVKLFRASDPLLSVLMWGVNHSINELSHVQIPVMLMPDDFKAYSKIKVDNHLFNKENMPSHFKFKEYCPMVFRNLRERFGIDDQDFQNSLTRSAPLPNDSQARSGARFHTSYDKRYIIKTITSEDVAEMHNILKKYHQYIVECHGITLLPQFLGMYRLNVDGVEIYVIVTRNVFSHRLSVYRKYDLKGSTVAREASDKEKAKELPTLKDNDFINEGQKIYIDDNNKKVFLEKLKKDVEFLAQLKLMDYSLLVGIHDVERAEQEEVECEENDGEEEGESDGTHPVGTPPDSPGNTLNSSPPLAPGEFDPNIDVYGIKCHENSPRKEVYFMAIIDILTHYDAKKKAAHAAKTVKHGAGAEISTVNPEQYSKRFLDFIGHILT
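Controls without substrate or without enzyme flank wells where PI5P4Kalpha converts substrate using 5 microM ATP (final). Incubation lasts 60 minutes at room temperature; ADP formed is read by ADP-Glo luminescence.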
WRN helicase inh: WRN helicase (human) inhibition; WRN helicase unwinding, fluorescent forked duplex, kinetic; Potency, µM (top dose mostly 114 µM), usual class: inhibitors; Q14191; actives 0.46% (n = 360,000); also: nearly all actives have a fitted effect of over 55% in size
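Enzyme (20 nM final) and test compound sit together 15 min at room temperature before substrate addition. Substrate is a single-forked duplex oligonucleotide (100 nM) labelled with fluorophore and quencher, with 2 mM ATP; helicase unwinding raises red fluorescence, read kinetically.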
Pol iota inh: blocks human DNA polymerase iota activity | Q9UNA4 | Pol iota fluorescent replication assay, 10 min | Potency, µM (highest dose often 115 µM), hits mostly inhibitors | actives 1% (n = 390,000) | AID 588590
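Pol iota at 10 nM preincubated 15 min with compounds at room temperature; reaction started with fluorescent substrate, 50 nM final. Fluorescence read kinetically at 0 and 10 min; buffer-only wells as negative control.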
Pol eta inh: inhibitors of human DNA polymerase eta; Q9Y253; AID 588591; actives 1.2% (n = 390,000); Potency, µM (highest dose often 114 µM), usual class: inhibitors; recombinant Pol eta, fluorescent DNA replication assay
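Fluorescent replication assay: 50 nM final substrate added after a 15 min room-temperature compound preincubation with 10 nM enzyme. Signal taken at 0 min and again at 10 min.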
POLB inh: blocks human DNA polymerase beta activity | P06746 | Pol beta primer extension/strand displacement, fluorescence kinetic | Potency, µM (highest dose often 114 µM), most hits filed as inhibitors | actives 1.3% (n = 340,000)
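Homogeneous kinetic assay of primer extension and strand displacement by 10 nM Pol beta, preincubated 15 min at room temperature with compound before 50 nM substrate (final) was added. Read at 0 and 10 min; four-parameter Hill fit.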
Pol kappa inh: inhibitors of human DNA polymerase kappa; AID 588579; Potency, µM (series often up to 107 µM), most hits filed as inhibitors; purified Pol kappa, fluorescent DNA synthesis assay, 10 min; actives 0.53% (n = 400,000); Q9UBT6
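Readout: fluorescence, taken kinetically at 0 and 10 min. Conditions: 10 nM Pol kappa, 15 min RT compound preincubation, 50 nM substrate final. Controls: enzyme-free buffer wells.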
Numbers stand for hits; - = inactive; ? = inconclusive; . = no result shown; ! = repeats disagree; [ ] = remark or other dose. Unless noted, calls follow the shape of the dose curve; as a rule, active = well fitted curve in the direction sought with a large enough effect; inconclusive = small, poorly fitted or top-dose-only effect, or another doubt; inactive = no such curve, though single readings can be large; an effect the other way counts as inactive or inconclusive.

SMILES | PI5P4K alpha inh | WRN helicase inh | Pol iota inh | Pol eta inh | POLB inh | Pol kappa inh
O=C(O)c1cc(-c2ccc(/C=c3\sc4nc5ccc(Br)cc5n4c3=O)o2)ccc1Cl | . | . | . | . | 1.6µM | .
O=C1N=c2ccccc2=C1c1sc(NS(=O)(=O)Cc2ccccc2)nc1O | -54 | - | ? | - | - | -
COc1ccc(C2=CC3=C(Br)C(=O)C(C)(O)C(=O)C3=CO2)cc1 (stereo unspecified) | -83 | ? | ? | ? | 40µM | ?
CSS(=O)(=O)c1cccc2cccnc12 | -91 | - | - | - | - | -
CCN(CC)S(=O)(=O)c1cccc2cc(C(=O)O)c(O)cc12 | -67 | - | ? | - | - | -
Cc1ccc(NC(=O)Cn2c(=O)n(Cc3ccco3)c(=O)c3sc4ccccc4c32)cc1C | . | . | - | - | ? | -
CCOC(=O)NC(=O)CSc1nc2ccccc2[nH]1 | - | - | - | - | 50.1µM | -
N#C/C(=C(/O)CCl)c1nc(-c2ccccc2)cs1 | - | - | ? | 39.8µM | ? | -
Cc1noc(NS(=O)(=O)c2ccc(NC(=O)c3ccc(N4C(=O)c5ccccc5C4=O)cc3)cc2)c1C | - | ? | ? | 79µM | 35µM | ?
Cc1ccc2c(=O)c(C(=O)c3ccccc3)cn(CC(=O)Nc3ccc4c(c3)OCCO4)c2n1 | . | . | ? | ? | ? | -
O=C1N=c2ccccc2=C1c1sc(NS(=O)(=O)c2ccccc2)nc1O | -61 | - | ? | - | - | -
Nc1ccc2cccc(O)c2c1 | -79.5 | - | 12.6µM | 22.4µM | . | 79.4µM
O=C(CCCCCCCCC(=O)N/N=C/c1ccco1)N/N=C/c1ccco1 | - | ? | ? | - | 50µM | -
O=C(O)c1cccc(CN2C(=O)c3ccccc3C2=O)c1 | - | - | - | - | - | -
O=C(O)CCc1ccc(-c2cccs2)o1 | . | ? | 40µM | 45µM | - | ?
COc1ccc(NC(=O)Cn2c(=O)n(Cc3ccco3)c(=O)c3sc4ccccc4c32)cc1OC | . | . | - | - | - | -
COCCCNC(=O)c1c[nH]c2ccc(S(=O)(=O)N(C)c3ccccc3C)cc2c1=O | - | - | - | - | - | -
COc1cc(NC(=O)CN2C(=O)C(c3ccc(C)cc3)=NC23CCCCCC3)cc(OC)c1 | . | . | - | . | - | -
COc1ccc([C@@H]2C=C(C(=O)O)O[C@H](OCCCCO)C2)cc1 | - | - | - | - | - | -
Cc1ccc(CSCCNC(=O)C2CCN(S(=O)(=O)Cc3ccccc3)CC2)cc1 | . | . | - | - | - | -
C[C@@H](C(=O)O)c1cccc(C(=O)c2ccccc2)c1 | . | . | . | . | . | -[12 µM]
CC(C)(C)NC(=O)C(c1ccc(-c2ccccc2)cc1)n1c(=O)c(-c2ccco2)nc2ccccc21 (stereo unspecified) | ? | - | . | . | . | .
Cc1ccc(CNC(=O)c2ccc3c(=O)n4c(-c5ccc(C)cc5)csc4nc3c2)cc1 | - | - | - | - | - | -
COc1ccccc1C(=O)NCC(=O)N/N=C/c1cc(Br)ccc1OC(=O)/C=C\c1ccco1 | - | -[11.6 µM] | ? | - | - | 32µM
COc1ccc(NC(=O)C(C)N2C(=O)c3ccccc3C2=O)cc1S(=O)(=O)N1CCOCC1 (stereo unspecified) | - | - | - | - | - | -
SMILES | PI5P4K alpha inh | WRN helicase inh | Pol iota inh | Pol eta inh | POLB inh | Pol kappa inh
Cc1ccc(OCC(=O)Nc2ccccc2C(=O)OCc2cc(=O)n3ccsc3n2)cc1 | . | . | - | ? | 2.82µM | -
CCCn1c(SCC(=O)Nc2nnc(-c3ccccc3)s2)nnc1-c1ccccn1 | - | - | ? | ? | 22µM | -
N#Cc1cnc2sc3ccccc3n2c1=N | -61 | - | - | - | - | -
CN(Cc1ccccc1)S(=O)(=O)c1ccc2[nH]c(=O)oc2c1 | - | - | - | - | - | -
Cc1cc(=O)oc2c(CN3CCCC3)c(O)c(Cl)cc12 | - | - | - | ? | ? | -
CCC(C(=O)Nc1c(C)cccc1C)n1c(-c2ccc(-c3ccccc3)cc2)nc2ccccc21 (stereo unspecified) | - | - | . | . | . | .
COc1cc(/C=N\NC(=O)c2sc(N)nc2C)cc(OC)c1OC | - | - | 7.08µM | ? | 28.2µM | ?
CCOC(=O)c1c(C)[nH]c(C)c1C(=O)COC(=O)c1ccc([N+](=O)[O-])s1 | - | -[11.6 µM] | 10µM | 22µM | . | 79µM
CS(=O)(=O)C1=NSC2=NC(=O)/C(=C\c3ccc(-c4ccccc4)o3)C(=N)N21 | . | . | . | . | - | .
C#CCn1c(=NC(=O)CN2C(=O)CCC2=O)sc2cccc(OC)c21 | - | - | - | - | - | -
CC(/C=N/Nc1ccc2nncn2n1)=C\c1ccccc1 | - | -[11.6 µM] | - | 79µM | ? | -
CC(=O)c1cccc(NC(=O)C2=CN3CCS(=O)(=O)N=C3C=C2)c1 | - | - | - | - | . | -
Cn1cnc([N+](=O)[O-])c1S(=O)(=O)Oc1ccc(Cl)cc1 | - | 35µM | ? | - | . | -
Cc1ccc2nc(-c3ccc(NC(=O)CN4CCN(C(=O)c5ccco5)CC4)cc3)sc2c1 | . | ? | 28.2µM | 79.4µM | 31.6µM | 44.7µM
Cc1ccc(NS(=O)(=O)c2cc([N+](=O)[O-])ccc2NNC(=S)Nc2cccc(Cl)c2)c(C)c1 | -66.6 | ? | - | 39.8µM | ? | -
O=C(NCc1ccc(Cl)cc1)C1CCCN(c2ncnc3onc(-c4ccc(F)cc4)c23)C1 (stereo unspecified) | . | . | - | - | - | -
CCc1ccc(C(=O)Cn2ncc(Cl)c(Cl)c2=O)cc1 | ? | -[11.6 µM] | ? | ? | 50µM | -
CC(C)(C=O)C1=CC(=O)c2ccccc2C1=O | -52.0 | 50.1µM | ? | ? | - | -
COC(=O)c1ccc2c(=O)n(CCCCCC(=O)N3CCN(c4cc(C)ccc4C)CC3)c(=O)[nH]c2c1 | . | . | - | - | - | -
O=c1cc(CSc2nnc(NC3CCCCC3)s2)nc2sccn12 | - | - | - | - | - | -
O=C(Nc1ccc2c(c1)C(=O)NC2=O)c1cccc(C(F)(F)F)c1 | - | - | ? | - | 79µM | -
COc1ccc(Cl)cc1S(=O)(=O)Nc1ccc2c(c1)n(C)c(=O)n2C | - | - | - | - | - | -
COc1ccc(/C=c2\s/c(=C\C(=O)C(C)(C)C)[nH]c2=O)cc1O | -72 | - | - | - | - | -
CC1S/C(=C(\C#N)C(=O)NCc2ccco2)N(Cc2ccco2)C1=O (stereo unspecified) | ? | ? | 22µM | ? | - | 89µM
CC(C)c1ccc(C(=O)CN2C(=O)NC3(CCc4ccccc43)C2=O)cc1 (stereo unspecified) | - | - | - | - | . | -
C#CCOCCOCCOCCNc1nc(N2CCN(C(=O)Cn3cc(CCCN=C(N)N)nn3)CC2)nc(N2CCN(C(=O)[C@H]([C@@H](C)CC)n3cc(CCC(=O)O)nn3)CC2)n1 | - | - | 89µM | - | - | -
O=C1C=CC(=O)N1c1cccc(-c2ccccc2)c1 | ? | 31.6µM | ? | ? | - | -

From PubChem
